We go through eight compounds from PubChem BioAssay (NCI).

The panel holds about 83,000 compounds, 20% with a hit somewhere; the sample as a whole holds those more often.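 The test compound was applied at a single concentration to cells in 96-well plates for 48 hours, and percent growth was recorded.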 Unmarked numbers belong to inactive results. Activity calls are given as the source filed them. Rule for the calls: active = growth percent below 10; inactive = the rest.

Among the test systems are SK-MEL-2 melanoma; EKVX NSCLC; SN12C renal; UO-31 renal; TK-10 renal; ACHN renal; CAKI-1 renal; A498 renal; CCRF-CEM leukemia; MOLT-4 leukemia; SR leukemia; RPMI-8226 leukemia; OVCAR-8 ovarian; OVCAR-5 ovarian; OVCAR-4 ovarian; SK-OV-3 ovarian; OVCAR-3 ovarian; HS 578T breast; NCI/ADR-RES ovarian; IGROV1 ovarian.
Holding throughout (experiment): NCI-60 one-dose screen, 48 h (100 = growth as untreated, 0 = no growth, -100 = all killed)
Conditions in all cases: 10 µM unless noted

In the case of `COC(=O)c1cc2c(/C=C3/NC(=S)NC3=O)coc2n1C`, the growth in the assay on SK-MEL-2 melanoma was 107%; in the assay with EKVX NSCLC, 93.4%; with SN12C renal, 118%; in the assay with UO-31 renal, 50%; in the assay on TK-10 renal, 89.9%; with ACHN renal, 95.2%. Besides, the growth in the assay with CAKI-1 renal was 74.4%; in the assay on A498 renal, 99.6%; in the assay on CCRF-CEM leukemia it was 85.2%; in the assay with MOLT-4 leukemia, 99.9%; in the assay with SR leukemia, 78.3%; in the assay with RPMI-8226 leukemia it was 75.8%. In addition, the growth with OVCAR-8 ovarian was 76.3%; in the assay with OVCAR-5 ovarian it was 96.7%; with OVCAR-4 ovarian, 112%; in the assay on SK-OV-3 ovarian it was 68.5%; with OVCAR-3 ovarian it was 95.6%; in the assay on HS 578T breast it was 66.3%. For the same compound, the growth with NCI/ADR-RES ovarian is 105%.

For the compound `COC(=O)c1cc2oc(/C=N\NC(=O)c3cc4oc(C)c(C)c4[nH]3)cc2[nH]1`, the growth with SK-MEL-2 melanoma was 109%; in the assay on EKVX NSCLC, 91.6%; in the assay with SN12C renal, 120%; with UO-31 renal it was 94.7%; in the assay with TK-10 renal it was 132%; with ACHN renal, 104%. The growth in the assay on CAKI-1 renal was 80.5%; in the assay with A498 renal it was 115%; in the assay with CCRF-CEM leukemia, 83.7%; with MOLT-4 leukemia, 82.1%; in the assay with SR leukemia, 51.4%; in the assay with RPMI-8226 leukemia, 35.1%. In addition, the growth in the assay on OVCAR-8 ovarian is 108%; in the assay on OVCAR-5 ovarian, 111%; in the assay on OVCAR-4 ovarian it was 118%; in the assay with SK-OV-3 ovarian, 100%; in the assay on OVCAR-3 ovarian it was 128%; in the assay with HS 578T breast it was 108%. For the same compound, the growth in the assay with NCI/ADR-RES ovarian was 102%.

In the case of `O=C(COc1cccc(/C=C2\Cc3ccccc3C2=O)c1)c1ccc(Cl)cc1`, the growth was 72.8% in the assay on SK-MEL-2 melanoma; 88.2% in the assay on EKVX NSCLC; 95% in the assay with SN12C renal; 18.5% in the assay with UO-31 renal; 163% in the assay on TK-10 renal; 154% in the assay with ACHN renal. Also, the growth is 104% in the assay with CAKI-1 renal; 90.1% with A498 renal; 89.8% in the assay with CCRF-CEM leukemia; 107% with MOLT-4 leukemia; 111% in the assay with SR leukemia; 90.2% in the assay with RPMI-8226 leukemia. The growth was 90.4% in the assay with OVCAR-8 ovarian; 103% in the assay with OVCAR-5 ovarian; 90.1% with OVCAR-4 ovarian; 130% with SK-OV-3 ovarian; 120% in the assay on OVCAR-3 ovarian; 102% in the assay on HS 578T breast. Besides, the growth in the assay on NCI/ADR-RES ovarian was 93.5%.

For `CCN(CC)c1ccc(N=C2C=CC(=O)C=C2NC(C)=O)cc1`, the growth in the assay with SK-MEL-2 melanoma is 98.6%; with EKVX NSCLC, 106%; with SN12C renal, 97.5%; with UO-31 renal, 71%; with TK-10 renal, 95.9%; in the assay with ACHN renal it was 83.7%. Also, the growth in the assay on CAKI-1 renal is 105%; in the assay with A498 renal, 82.1%; with CCRF-CEM leukemia it was 87.6%; with MOLT-4 leukemia it was 99.5%; in the assay with SR leukemia, 110%; in the assay with RPMI-8226 leukemia, 89.8%. The growth in the assay on OVCAR-8 ovarian was 94%; in the assay on OVCAR-5 ovarian, 108%; in the assay with SK-OV-3 ovarian, 86.9%; with IGROV1 ovarian, 96.7%; in the assay with OVCAR-3 ovarian it was 74.2%; with HS 578T breast, 104%. Also, the growth in the assay on NCI/ADR-RES ovarian is 105%.

Consider `O=C(COc1ccc(/C=C2\Oc3ccc4ccccc4c3C2=O)cc1)c1ccc([N+](=O)[O-])cc1`, for which the growth with SK-MEL-2 melanoma is 48.6%; with EKVX NSCLC, 100%; in the assay on SN12C renal it was 89.7%; in the assay on UO-31 renal, 2.26% (active); with TK-10 renal, 117%; in the assay on ACHN renal it was 107%. For the same compound, the growth with CAKI-1 renal is 101%; in the assay on A498 renal it was 103%; in the assay on CCRF-CEM leukemia it was -17.2% (active); with MOLT-4 leukemia, 20.4%; in the assay on SR leukemia, 29%; in the assay with RPMI-8226 leukemia, 61.9%. The growth was 91.1% in the assay with OVCAR-8 ovarian; 103% in the assay on OVCAR-5 ovarian; 102% in the assay on OVCAR-4 ovarian; 103% in the assay with SK-OV-3 ovarian; 105% in the assay with HS 578T breast; 101% in the assay on NCI/ADR-RES ovarian.

Consider `O=c1[nH]cc(Nc2cc(Cl)c3nonc3c2[N+](=O)[O-])c(=O)[nH]1`, for which the growth in the assay with SK-MEL-2 melanoma was 20%; with EKVX NSCLC, 34%; in the assay with SN12C renal, 107%; in the assay on UO-31 renal, 89.3%; in the assay on TK-10 renal, 125%; in the assay with ACHN renal, 92.9%. Besides, the growth was 27% in the assay on CAKI-1 renal; 93.8% in the assay on A498 renal; 106% in the assay on CCRF-CEM leukemia; 91.1% with MOLT-4 leukemia; 100% in the assay on SR leukemia; 96.2% in the assay on RPMI-8226 leukemia. In addition, the growth in the assay on OVCAR-8 ovarian is 98.4%; in the assay on OVCAR-5 ovarian, 98.1%; with SK-OV-3 ovarian it was 104%; in the assay with OVCAR-3 ovarian, 123%; in the assay on HS 578T breast, 47.8%; with NCI/ADR-RES ovarian, 96%.

As to `COc1ccc(CNC(=O)c2c(C)n([O-])c3ccccc3[n+]2=O)cc1`, the growth in the assay on SK-MEL-2 melanoma was 95.8%; in the assay with EKVX NSCLC it was 83.8%; in the assay with SN12C renal, 101%; in the assay with UO-31 renal, 32.9%; in the assay on TK-10 renal, 120%; with ACHN renal it was 109%. Further, the growth in the assay on CAKI-1 renal is 112%; with A498 renal it was 96.1%; in the assay with CCRF-CEM leukemia it was 98.4%; with MOLT-4 leukemia, 93.4%; in the assay on SR leukemia it was 97.4%; with RPMI-8226 leukemia, 96.3%. For the same compound, the growth in the assay on OVCAR-8 ovarian was 96.5%; in the assay with OVCAR-5 ovarian, 89.9%; in the assay with OVCAR-4 ovarian it was 97.7%; in the assay with SK-OV-3 ovarian, 99.3%; in the assay with OVCAR-3 ovarian, 115%; in the assay with HS 578T breast, 111%. Moreover, in the assay with NCI/ADR-RES ovarian, the growth was 54.2%.

For `COc1ccc(CNC(=O)c2c(C)n([O-])c3cc(F)c(F)cc3[n+]2=O)cc1`, the growth in the assay with SK-MEL-2 melanoma was 88.1%; in the assay on EKVX NSCLC, 89.2%; with SN12C renal, 95.2%; in the assay on UO-31 renal it was -32.4% (active); in the assay on TK-10 renal, 102%; in the assay on ACHN renal, 98.7%. The growth in the assay with CAKI-1 renal was 152%; in the assay with A498 renal, 95.1%; in the assay with CCRF-CEM leukemia, 90.8%; in the assay with MOLT-4 leukemia, 97%; in the assay on SR leukemia it was 37.5%; in the assay with RPMI-8226 leukemia, 86%. Also, the growth was 88% in the assay on OVCAR-8 ovarian; 99.5% in the assay on OVCAR-5 ovarian; 116% with OVCAR-4 ovarian; 111% in the assay on SK-OV-3 ovarian; 56% in the assay with OVCAR-3 ovarian; 97.3% with HS 578T breast. For the same compound, the growth in the assay with NCI/ADR-RES ovarian was 108%.
